According to ChEMBL document CHEMBL1961873, “Compounds: GSK PKIS; Assays: Nanosyn kinase panel” (2012):

Legend:
[1] = biological target: Dual specificity protein kinase CLK3 (Homo sapiens) (UniProt P49761); conditions: at 1 µM;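 note: each value is the mean inhibition of CLK3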
[2] = biological target: Dual specificity tyrosine-phosphorylation-regulated kinase 1A (Homo sapiens) (UniProt Q13627); conditions: at 0.1 µM
[3] = biological target: Dual specificity tyrosine-phosphorylation-regulated kinase 1A (Homo sapiens) (UniProt Q13627); conditions: at 1 µM
[4] = biological target: Dual specificity tyrosine-phosphorylation-regulated kinase 1B (Homo sapiens) (UniProt Q9Y463); conditions: at 0.1 µM
[5] = biological target: Dual specificity tyrosine-phosphorylation-regulated kinase 1B (Homo sapiens) (UniProt Q9Y463); conditions: at 1 µM
[6] = biological target: T1, Dual specificity tyrosine-phosphorylation-regulated kinase 2 (Homo sapiens) (UniProt Q92630); conditions: at 0.1 µM
T1 sequence (whole entry): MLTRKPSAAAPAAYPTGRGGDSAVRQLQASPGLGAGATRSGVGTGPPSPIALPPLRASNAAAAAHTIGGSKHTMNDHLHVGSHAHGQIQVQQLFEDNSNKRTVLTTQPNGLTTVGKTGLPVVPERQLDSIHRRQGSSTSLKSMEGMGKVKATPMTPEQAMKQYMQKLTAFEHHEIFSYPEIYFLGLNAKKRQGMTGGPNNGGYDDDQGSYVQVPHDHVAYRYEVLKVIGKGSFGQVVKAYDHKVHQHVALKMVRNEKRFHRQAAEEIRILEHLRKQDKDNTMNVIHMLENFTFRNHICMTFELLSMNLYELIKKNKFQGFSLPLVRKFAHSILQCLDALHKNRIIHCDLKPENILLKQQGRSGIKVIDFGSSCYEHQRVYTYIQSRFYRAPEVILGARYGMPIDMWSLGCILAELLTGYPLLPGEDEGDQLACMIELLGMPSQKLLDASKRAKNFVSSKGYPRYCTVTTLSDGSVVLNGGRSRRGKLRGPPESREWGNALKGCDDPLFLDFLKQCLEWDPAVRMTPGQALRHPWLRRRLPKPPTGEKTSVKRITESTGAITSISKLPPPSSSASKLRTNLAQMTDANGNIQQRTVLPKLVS

[7] = biological target: T1, Dual specificity tyrosine-phosphorylation-regulated kinase 2 (Homo sapiens); conditions: at 1 µM
[8] = biological target: Glycogen synthase kinase-3 alpha (Homo sapiens) (UniProt P49840); conditions: at 0.1 µM
[9] = biological target: Glycogen synthase kinase-3 alpha (Homo sapiens) (UniProt P49840); conditions: at 1 µM
[10] = biological target: Glycogen synthase kinase-3 beta (Homo sapiens) (UniProt P49841); conditions: at 0.1 µM;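 note: values are mean percent inhibition of GSK3B activity, from the GSK Published Kinase Inhibitor Set (PKIS) screening dataset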
Glycogen synthase kinase-3 beta (Homo sapiens), sequence (P49841 whole entry, looked up): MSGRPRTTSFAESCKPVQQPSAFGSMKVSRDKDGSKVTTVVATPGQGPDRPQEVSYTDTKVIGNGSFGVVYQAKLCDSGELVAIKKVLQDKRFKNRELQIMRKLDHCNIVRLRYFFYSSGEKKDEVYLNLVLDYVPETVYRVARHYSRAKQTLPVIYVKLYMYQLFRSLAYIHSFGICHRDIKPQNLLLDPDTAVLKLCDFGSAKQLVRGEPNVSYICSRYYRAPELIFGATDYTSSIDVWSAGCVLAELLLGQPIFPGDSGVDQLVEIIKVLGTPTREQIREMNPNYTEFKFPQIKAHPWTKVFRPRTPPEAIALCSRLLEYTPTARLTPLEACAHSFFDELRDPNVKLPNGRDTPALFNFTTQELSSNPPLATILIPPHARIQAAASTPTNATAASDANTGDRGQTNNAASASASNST

Glycogen synthase kinase-3 alpha (Homo sapiens), sequence (P49840 2-483 limits assumed): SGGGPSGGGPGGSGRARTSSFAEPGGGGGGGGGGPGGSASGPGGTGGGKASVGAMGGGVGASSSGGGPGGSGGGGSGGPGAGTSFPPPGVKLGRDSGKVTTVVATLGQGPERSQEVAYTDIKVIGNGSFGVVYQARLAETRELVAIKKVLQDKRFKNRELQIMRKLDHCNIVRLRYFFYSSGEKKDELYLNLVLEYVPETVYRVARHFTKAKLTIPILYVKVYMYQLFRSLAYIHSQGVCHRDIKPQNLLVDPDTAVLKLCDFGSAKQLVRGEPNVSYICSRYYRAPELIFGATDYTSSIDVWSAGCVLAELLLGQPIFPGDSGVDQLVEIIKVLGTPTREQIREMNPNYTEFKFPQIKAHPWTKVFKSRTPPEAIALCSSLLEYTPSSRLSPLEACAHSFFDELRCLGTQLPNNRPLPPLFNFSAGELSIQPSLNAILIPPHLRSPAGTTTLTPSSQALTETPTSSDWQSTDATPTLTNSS
Dual specificity tyrosine-phosphorylation-regulated kinase 1B (Homo sapiens), sequence (Q9Y463 whole entry, looked up): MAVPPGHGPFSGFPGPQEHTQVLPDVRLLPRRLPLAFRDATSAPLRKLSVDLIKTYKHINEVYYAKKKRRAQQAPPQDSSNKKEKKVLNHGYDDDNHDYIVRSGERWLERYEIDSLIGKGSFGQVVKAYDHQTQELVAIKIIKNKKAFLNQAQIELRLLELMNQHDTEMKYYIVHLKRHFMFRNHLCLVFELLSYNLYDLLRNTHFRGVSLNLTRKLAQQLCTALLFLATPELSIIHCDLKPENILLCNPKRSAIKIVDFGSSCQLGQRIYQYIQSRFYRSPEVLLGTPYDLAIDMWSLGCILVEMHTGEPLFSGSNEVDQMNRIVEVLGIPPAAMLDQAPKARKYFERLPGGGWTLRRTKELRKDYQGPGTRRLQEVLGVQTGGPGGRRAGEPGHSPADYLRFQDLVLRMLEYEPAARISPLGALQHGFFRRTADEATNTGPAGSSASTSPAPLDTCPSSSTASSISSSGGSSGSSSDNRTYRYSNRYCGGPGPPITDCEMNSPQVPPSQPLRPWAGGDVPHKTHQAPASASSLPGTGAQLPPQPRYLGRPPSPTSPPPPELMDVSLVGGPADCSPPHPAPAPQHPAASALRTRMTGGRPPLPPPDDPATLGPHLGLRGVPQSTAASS
Dual specificity protein kinase CLK3 (Homo sapiens), sequence (P49761 whole entry, looked up): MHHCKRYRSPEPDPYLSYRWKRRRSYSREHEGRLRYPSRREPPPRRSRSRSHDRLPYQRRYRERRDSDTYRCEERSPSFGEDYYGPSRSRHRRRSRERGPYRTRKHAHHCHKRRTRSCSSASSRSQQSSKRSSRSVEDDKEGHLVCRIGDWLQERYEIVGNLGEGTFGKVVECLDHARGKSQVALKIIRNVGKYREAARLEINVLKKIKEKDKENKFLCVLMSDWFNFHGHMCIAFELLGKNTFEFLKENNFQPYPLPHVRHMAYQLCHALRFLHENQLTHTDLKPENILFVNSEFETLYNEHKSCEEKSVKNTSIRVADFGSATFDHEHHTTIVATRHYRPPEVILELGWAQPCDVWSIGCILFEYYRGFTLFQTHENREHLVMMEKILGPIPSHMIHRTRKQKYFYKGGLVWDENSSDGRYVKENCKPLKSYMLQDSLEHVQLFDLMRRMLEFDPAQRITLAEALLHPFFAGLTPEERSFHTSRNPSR

Structure (SMILES) | inhibition [1] [%] | inhibition [2] [%] | inhibition [3] [%] | inhibition [4] [%] | inhibition [5] [%] | inhibition [6] [%] | inhibition [7] [%] | inhibition [8] [%] | inhibition [9] [%] | inhibition [10] [%]
NC(=O)c1sc(-n2cnc3ccccc32)cc1OCc1ccccc1Br | 0.92 | 2.9 | 4.57 | 0.66 | 2.25 | 3.45 | 5.8 | 5.13 | 11.9 | 4.55
Nc1ccc(C#Cc2cncnc2Nc2ccc(OCc3cccc(F)c3)c(Cl)c2)cc1 | 0.7 | 3.22 | 2.99 | 0.49 | 2.12 | 1.74 | 0.41 | 2.01 | 1.4 | 1.95
ON=C1CCc2cc(-c3nc(C4CCNCC4)[nH]c3-c3ccncc3)ccc21 | 0.22 | -0.17 | 1.12 | 0.17 | -0.11 | -0.01 | 1.2 | 1.4 | 5.93 | 0.85
O=C1Nc2ccccc2/C1=C/Nc1ccc2[nH]c(=O)[nH]c2c1 | 4.44 | 6.01 | 23.3 | 2.68 | 16.1 | 4.31 | 11.1 | 3.7 | 14.4 | 2.99
[O-][S+]1CCN(Cc2ccc(-c3ccc4ncnc(Nc5ccc(OCc6ccccc6)c(Cl)c5)c4c3)o2)CC1 | -0.64 | 1.81 | 2.81 | 0.05 | 0.51 | 1.29 | 0.17 | 1.1 | 1.03 | 0.33
Cc1ccc2c(-c3ccnc(Nc4cccc(C(F)(F)F)c4)n3)c(-c3ccccc3)nn2n1 | 2.3 | 3.65 | 2.62 | 1.3 | 2.46 | 4.31 | 5.83 | 22.6 | 68.5 | 35.7
CCn1c(-c2nonc2N)nc2c(C#CC(C)(C)O)nc(OCCNC)cc21 | 0.43 | 2.71 | 2.94 | -0.33 | -0.29 | 5.86 | 5.26 | 11.6 | 49.9 | 8.59
Cc1cc(O)cc(C)c1/C=C/c1cncc(C(=O)N(C)C)c1 | 1.59 | 1.64 | 3.33 | 1.15 | 2 | 2.94 | 3.72 | 6.93 | 10.2 | 6.11
CCS(=O)(=O)c1ccc(OC)c(Nc2ncc(-c3cccc(OC)c3)o2)c1 | 13.2 | 8.22 | 41.4 | 6.86 | 37.7 | 3.86 | 18.4 | 1.96 | 9.4 | 2.23
Nc1nccc(-c2c(-c3ccc(F)cc3)ncn2CCCN2CCOCC2)n1 | 1.24 | 2.64 | 3.19 | 0.74 | 0.15 | 3.1 | 4.1 | 1.73 | 4.53 | 0.93
Cc1ccc(C(=O)NC2CC2)cc1-c1ccc2[nH]ncc2c1 | 0.04 | -1.4 | 2.6 | 1.19 | 3.29 | -3.32 | -3.69 | -1.07 | 1.83 | -0.96
FC(F)(F)c1ccc(-c2nn3ncccc3c2-c2ccnc(Nc3ccc4c(c3)OCCO4)n2)cc1 | 5.27 | 5.25 | 6.32 | 4.87 | 5.88 | -0.81 | 0.53 | 6.66 | 6.68 | 7.6
CN(C)CCCn1c(-c2nonc2N)nc2cnccc21 | 1.96 | 3.5 | 8.9 | 0.77 | 4.52 | 2.75 | 3.79 | 2.45 | 15.1 | 2.77
COc1ccc(-c2nn3ncccc3c2-c2ccnc(Nc3cccc(C(F)(F)F)c3)n2)cc1 | 0.95 | 2.09 | 1.66 | -0.34 | 1.16 | 1.77 | 0.78 | 2.36 | 2.7 | 1.41
N#Cc1c(NC(=O)c2ccccc2F)sc2c1CCCC2 | -0.09 | -0.74 | 1.91 | 0.18 | 0.36 | -2 | -2.88 | -0.74 | 0.03 | -0.5
C[C@@H](Oc1cc(-n2cnc3ccc(OCC4CCN(C)CC4)cc32)sc1C(N)=O)c1ccccc1C(F)(F)F | 3.73 | -2.42 | 2.47 | 0.26 | 2.2 | -2.57 | -2.94 | -0.56 | 2.65 | -0.31
Cc1cc(Cl)cc2c1NC(=O)C2=NNc1ccc(S(N)(=O)=O)cc1 | 0.83 | 1.45 | 2.28 | -0.62 | 1.24 | 0.8 | 2.04 | 2.99 | 6.57 | 1.19

Structure (SMILES) | inhibition [1] [%] | inhibition [2] [%] | inhibition [3] [%] | inhibition [4] [%] | inhibition [5] [%] | inhibition [6] [%] | inhibition [7] [%] | inhibition [8] [%] | inhibition [9] [%] | inhibition [10] [%]
COC(=O)Nc1nc2cc(Oc3ccc(NC(=O)Nc4cccc(Br)c4)cc3)ccc2[nH]1 | 1.74 | 1.12 | 2.3 | 0.23 | 1.17 | 3.11 | 3.59 | 2.27 | 5.24 | 1.01
COc1cc2ncnc(Nc3ccc4c(cnn4Cc4ccccc4)c3)c2cc1OC | 0.4 | 2.51 | 2.6 | -2.48 | 0.09 | 2.37 | 2.95 | 4.71 | 6.57 | 4.13
NS(=O)(=O)c1ccc(N/N=C2\C(=O)Nc3ccc(Cl)cc32)cc1 | 1.92 | 1.08 | 6.73 | 0.19 | 3.96 | 2.3 | 3.44 | 17.3 | 61.2 | 13.5
C[C@@H](Oc1cc(-n2cnc3ccc(OC[C@@H](O)CO)cc32)sc1C(N)=O)c1ccccc1Cl | 1.12 | 0.12 | 3.71 | 1.13 | 2.69 | -1.33 | 1.61 | 0.1 | 3.84 | 0.42
CN1CCN(C(=O)c2ccc(NC(=O)Nc3ccc(N(C)c4ccnc(Nc5ccc(CS(C)(=O)=O)cc5)n4)cc3)cc2)CC1 | -0.46 | -0.03 | -2.1 | 0.37 | -2.01 | 2.14 | 4.06 | 2.9 | 4.98 | 1.98
Cc1ccc2c(c1)/C(=N/Nc1ccc(S(N)(=O)=O)cc1)C(=O)N2 | -0.91 | -1.04 | 2.94 | -1.01 | 1.94 | 0.43 | -0.62 | 4.1 | 31.3 | 1.9
O=C1Nc2ccc(-c3cccnc3)cc2C1=Cc1cc(Br)c(O)c(Br)c1 | 38.6 | 21.7 | 63.5 | 9 | 46.7 | 3.53 | 15.5 | 4.28 | 26.1 | 3.87
Cc1nc(-c2ccccc2)n2nc(NCCCN3CCOCC3)ncc12 | 1.74 | 1.71 | 19 | 1.12 | 7.26 | 1.55 | 5.9 | 5.02 | 13.1 | 4.78
N#Cc1cccc(Nc2nccc(-c3cnn4ncccc34)n2)c1 | 78.4 | 81.7 | 86.4 | 81.3 | 86.5 | 20.3 | 71.5 | 85.3 | 89.5 | 84.1
COc1cccc(-n2nc(C)c3c(N/N=C(\C)c4ccncc4)ncnc32)c1 | -2.35 | 1.02 | 11 | 1.32 | 8.31 | 0.5 | 4.22 | 4.39 | 11.6 | 3.08
COc1cccc(-n2ncc3c(N/N=C/c4ccc(S(C)(=O)=O)cc4)ncnc32)c1 | 13.5 | 23.1 | 64.3 | 9.87 | 47.3 | 14.5 | 24.9 | 72.7 | 80.6 | 70.4
O=S(=O)(CCOCc1ccc(-c2ccc3ncnc(Nc4ccc(OCc5cccc(F)c5)c(Cl)c4)c3c2)o1)c1ccccc1 | 0.14 | 1.15 | 1.59 | -0.1 | 2.9 | 0.96 | 2.34 | 2.99 | 5.63 | 2.14
OCc1ccc(-c2nc(-c3ccccn3)c(-c3ccc4c(c3)OCO4)[nH]2)cc1 | 2.95 | 1.82 | 4.86 | 0.33 | 0.97 | 2.62 | 3.63 | 2.15 | 4.5 | 2.21
CN(c1ccc(NC(=O)Nc2ccc(OC(F)(F)F)cc2)cc1)c1ccnc(Nc2cccc(S(N)(=O)=O)c2)n1 | 1.99 | 1.32 | 1.5 | -2.14 | -0.44 | 2.23 | 3.14 | 2.09 | 9.4 | 0.92
COc1ccc2ncnc(Nc3ccc(OCc4ccccc4)cc3)c2c1 | 1.64 | 1.05 | 3.73 | -0.87 | 1.35 | 1.27 | 2.65 | 1.55 | 4.44 | 1.06
CS(=O)(=O)Nc1cccc(-c2ccc3c(NC(=O)C4CC4)n[nH]c3c2)c1 | 0.41 | -0.85 | 2.54 | -0.36 | 0.44 | 1.73 | 0.58 | 2.17 | 10.3 | 1.76
CS(=O)(=O)CCNCc1nc(-c2ccc3ncnc(Nc4ccc(OCc5cccc(C(F)(F)F)c5)cc4)c3c2)cs1 | -1.22 | -1.28 | -1.8 | 0.58 | 2.3 | 1.36 | 1.03 | 6.47 | 4.93 | 5.25
